# From PubChem
# Tau ThT inhib: tau fibrillization inhibition (ThT binding). P10636. Potency, µM (top dose mostly 57.4 µM), without a hit: at the top dose activity, negative = inhibition, hits mostly inhibitors. recombinant tau K18 P301L, heparin-induced fibrillization, ThT fluorescence. 270,000 tested, 2.1% active. AID 1460; also: potency is read from the fitted curve at half-maximal effect; nearly all actives have a fitted effect of over 55% in size
# Target sequence (P10636 561-689 P618L limits assumed): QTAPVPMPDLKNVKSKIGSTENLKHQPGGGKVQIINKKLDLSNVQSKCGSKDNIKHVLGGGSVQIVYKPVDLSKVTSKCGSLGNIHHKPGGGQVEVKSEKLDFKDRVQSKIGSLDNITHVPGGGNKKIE
#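 Heparin-induced (20 uM) aggregation of recombinant human K18 P301L tau, 15 uM unlabeled with 0.24 uM labeled, pH 7 acetate buffer, 6 hr at 37 C with compound. Fibrils quantified by 30 uM ThT fluorescence after 1 hr ambient incubation.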
# G9a block: G9a (human) methyltransferase inhibition; G9a H3K9 monomethylation, AlphaScreen, 2 h; Potency, µM (doses to about 102 µM), for the others: top-dose activity, negative = inhibition, usual class: inhibitors; 350,000 tested, 8.8% active; AID 504332; also: potency is read from the fitted curve at half-maximal effect; nearly all actives have a fitted effect of over 75% in size
# Target sequence (Q96KQ7 913-1193 limits assumed): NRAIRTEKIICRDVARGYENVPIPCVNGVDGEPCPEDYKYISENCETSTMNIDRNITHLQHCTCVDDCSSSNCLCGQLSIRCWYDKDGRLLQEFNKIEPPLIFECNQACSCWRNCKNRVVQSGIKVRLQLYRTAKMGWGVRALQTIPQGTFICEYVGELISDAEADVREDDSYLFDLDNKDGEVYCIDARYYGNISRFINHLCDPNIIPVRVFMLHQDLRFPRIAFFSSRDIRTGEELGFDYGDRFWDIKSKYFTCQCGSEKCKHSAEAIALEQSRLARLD
#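 Chemiluminescent proximity detection of H3K9 monomethylation, read after 10 min bead incubation in the dark. Reaction: 20 nM G9a, 500 nM biotin-H3K9 peptide, 20 uM SAM cofactor, 2 h, room temperature, following 15 min enzyme-compound preincubation.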
# FBPA coupling cs: coupling enzyme interference in Giardia aldolase counter-screen; activity change, negative = inhibition, % at 58.2 µM, hits read low; 290,000 tested, 0.67% active; coupling enzyme system counterscreen, AmpLite Red fluorescence; in the data active = activity change below about -30%
#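 Coupling enzymes only (glyceraldehyde-3-phosphate) + compound, at 57.5 uM final, 10 min RT; add substrate/coupling/AmpLite Red mix, 20 min RT; fluorescence ex 525/em 598 nm. Actives flag coupling-system interference.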
# Tau fibril FP: blocks human tau fibril formation measured by polarization; P10636; K18 P301L tau heparin fibrillization, Alexa594 FP, 6 h; Potency, µM (highest dose often 57.7 µM), for the others: top-dose activity, negative = inhibition, hits mostly inhibitors; 280,000 tested, 0.39% active; AID 1468; also: potency is read from the fitted curve at half-maximal effect; nearly all actives have a fitted effect of over 55% in size
#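 Steps: dispense K18 P301L tau (15 uM plus 0.24 uM Alexa 594 tracer, final) in pH 7 sodium acetate; add compound; add heparin (20 uM final); incubate 6 hr, 37 C; add ThT (30 uM final); after 1 hr ambient, read FP.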
# Sfp inh: Sfp phosphopantetheinyl transferase inhibition; 310,000 tested, 3.5% active; Biochemical Sfp PPTase activity, qHTS; Potency, µM, inactives show largest response in the series, negative = inhibition, most hits filed as inhibitors; AID 1490;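 also: the enzyme is Sfp with the accession as filed and its product quenches rhodamine fluorescence; potency is read from the fitted curve at half-maximal effect; 0% = enzyme reaction without inhibitor and -100% = no enzyme wells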
#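 Step 1, compound plus 15 nM Sfp-PPTase, 15 min, room temperature. Step 2, add rhodamine-CoA (5 uM) and BHQ-2-YbbR (12.5 uM). Step 3, read 525/598 nm fluorescence at 0 and 30 min.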
# Tau fluor counter: counter-screen for tau fibril formation inhibitors; tau K18 P301L (four-repeat tau fragment) Alexa594 fluorescence, heparin fibrillization; Potency, µM (titrated, usually from 57.7 µM), without a hit: at the top dose activity change, negative = decrease; 280,000 tested, 0.93% active; AID 1463; also: potency is read from the fitted curve at half-maximal effect; nearly all actives have a fitted effect of over 55% in size
#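 Human K18 P301L tau (15 uM unlabeled plus 0.24 uM Alexa 594-labeled, final) in 100 mM sodium acetate pH 7 was mixed with compound and 20 uM heparin and incubated 6 hr at 37 C.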
# The depositor's hits bear a star; ? = inconclusive; · = no result shown; ! = a repeat was not active; [ ] = remark or other dose. In the library only some 11% were active in any assay of this set; here they are far more common. Unless noted, calls follow the shape of the dose curve; as a rule, active = well fitted curve in the direction sought with a large enough effect; inconclusive = small, poorly fitted or top-dose-only effect, or another doubt; inactive = no such curve, though single readings can be large; an effect the other way counts as inactive or inconclusive. Unless noted, % is scaled to controls: 0 for no effect and ±100 for the full control effect.
SMILES,Tau ThT inhib,G9a block,FBPA coupling cs,Tau fibril FP,Sfp inh,Tau fluor counter
O=C(c1ccc(-c2ccccc2)cc1)N1CCN(Cc2ccccn2)CC1,?,39.8µM*,1.6,-4.2%,10.3%,-20.3%
CC(C)N1CC=C2C(C#N)=C(N)C(C#N)(C#N)[C@H](c3ccoc3)[C@H]2C1,20µM*,-34.3%[59 µM],-16.4,?,-4.5%,-25.2%
Cc1ccc(CN(C(=O)COc2ccccc2Cl)c2ccccn2)o1,-0.9%,0.6%[59 µM],·,1.9%,·,-6.5%
Oc1ccc(Nc2nc(-c3ccccc3)nc3ccccc23)cc1,·,-0.7%,0.8,·,-0.6%,·
CCOc1cc(/C=C/c2ccc3cccc([N+](=O)[O-])c3n2)ccc1O,14.1µM*,-19.2%[59 µM],1.1,7.5%,-0.1%,?
C/C(=N/Nc1ccc(C)cc1)C1(C)N(O)C(C)(C)C(c2ccco2)=[N+]1[O-] (centres undefined),?,7.08µM*,-1.9,-8.7%,-14.3%,-19.1%
O=[N+]([O-])c1ccc(C2Nc3cccc4cccc(c34)N2)cc1,14.1µM*,28.2µM*,-16.0,?,22.4µM*,12.6µM*[quencher]
COc1ccc(Cl)cc1NC(=O)Cn1nnc(C(=O)NCc2ccc3c(c2)OCO3)c1N,6.2%,-1.2%,-0.9,?,-18.2%,-14.2%
CC(=O)N1CCC(N(Cc2ccco2)C(=O)Nc2ccc(Br)cc2F)CC1,3.1%,-0.1%[59 µM],·,4.6%,·,0.9%
CCN(CC)c1ccc(/C=N/NC(=O)Cc2cccs2)cc1,?,?,-0.6,6.9%,-4.1%,?
CCOc1cc(C(=O)OCC(=O)NCc2ccco2)cc(OCC)c1OCC,-5.2%,50.1µM*,5.4,-6.5%,-10.6%,-6.3%
CC1CCC(NC(=O)c2cccc(S(=O)(=O)NCc3ccccc3)c2)CC1 (centres undefined),·,7.6%[59 µM],·,·,·,·
O=C1c2ccccc2NC(c2cccc([N+](=O)[O-])c2)N1O (centres undefined),·,38.1%[0.501 µM],-0.5,·,-4.1%,·
Cn1c(=O)c2c(n3ncnc13)NC(=O)CC2c1cccc(F)c1 (centres undefined),-7.4%,?,·,-2.4%,·,-11.8%
Cc1ccnc(NC(c2ccccc2O)c2oc(CO)cc(=O)c2O)c1 (centres undefined),?,0.891µM*,-32.9*,-2.0%,10µM*,-9.5%
CNc1oc(Cc2ccccc2)nc1S(=O)(=O)c1ccccc1,?,?,11.7,?,50.1µM*,-8.5%
Oc1[nH]c2ccccc2c1N=Nc1cccc(Cl)c1,·,-16.6%[2.33 µM],1.4,·,2.2%,·
Cc1nnnn1/C(=C\c1ccccc1)C(=O)OCC(=O)NC1CCCCC1,·,50.1µM*,·,·,·,·
COc1cccc(NC(=O)CCN2C(=O)c3cccc([N+](=O)[O-])c3C2=O)c1,·,-6.2%,3.0,·,9.2%,·
O=C(CSc1nc2ccccc2nc1Cc1ccc(Cl)cc1)NCCc1ccccc1,-2.7%,-9.2%[59 µM],·,-5.2%,·,7.4%
NS(=O)(=O)c1ccc(N/N=C/c2cn(-c3ccccc3)nc2-c2ccccc2)c([N+](=O)[O-])c1,15.8µM*,?,0.0,3.7%,-1.1%,17.8µM*[quencher]
CCc1ccc(NC(=O)CCNS(=O)(=O)c2ccc3c(c2)oc(=O)n3C)cc1,-5.8%,-3.1%[59 µM],·,0.1%,·,-11.2%
Cc1cccn2cc(COc3cccc([N+](=O)[O-])c3)nc12,?,-8.7%,-0.7,-2.8%,-1.0%,-14.1%
CSc1ccc(CN2CCC(Cc3ccccc3)CC2)cc1,·,7.08µM*,0.2,·,-9.8%,·
Cc1ccc(S(=O)(=O)Nc2ccccc2C(=O)Nc2nc(-c3ccc(F)cc3)cs2)cc1,4.5%,0.2%[59 µM],-3.5,4.4%,-13.0%,4.3%
SMILES,Tau ThT inhib,G9a block,FBPA coupling cs,Tau fibril FP,Sfp inh,Tau fluor counter
CCCSc1nc(C)c(-c2csc(C(C#N)=C3CCCC3)n2)cc1C#N,?,?,-9.8,3.9%,70.8µM*,-22.5%
N#C/C(=C\c1ccc(O)c(O)c1)C(=O)NCCCc1ccccc1,?,3.36µM*,6.4,?,63.1µM*!,?
Cc1ccc(-n2c(SCC(N)=O)nnc2-c2ccc(S(=O)(=O)N3CCCCC3)cc2)c(C)c1,-8.4%,39.8µM*,0.2,9.4%,3.6%,-3.4%
O=S(=O)(Cc1ccccc1)Nc1ccc(Br)cn1,-0.5%,70.8µM*,-0.1,-4.3%,33.0%,1.4%
O=C(CS(=O)(=O)c1cccc2nsnc12)Nc1ccccc1,-3.6%,11.2%[59 µM],·,-3.6%,·,-6.0%
O=C(COc1ccccc1Cl)NCCCNC(=O)c1cccnc1,·,-2.8%,0.5,·,19.8%,·
COc1ccc2c(c1)C(=O)[C@H](OC(=O)Nc1ccc(C)c(Br)c1)[C@@H](c1ccc(OC)c(Br)c1)O2,0.2%,·,5.0,?,10.5%,?
COC(=O)C(C)n1cnc2c(nnn2-c2ccccc2)c1=O (centres undefined),·,89.1µM*,-1.2,·,7.9%,·
C=C1CC[C@@]23CC[C@]4(C)[C@@](OC2=O)([C@@H]3C1)[C@H]1O[C@H]1C1[C@@]2(C)CC[C@H](O)C(C)(C)C2CC[C@]14C (some centres undefined),·,-2.6%[12.7 µM],·,·,·,·
CC(C)Oc1ccc(C2C(C#N)=C(N)Oc3c2oc(CO)cc3=O)cc1 (centres undefined),-3.6%,-29.0%,-2.7,1.9%,-0.9%,-3.7%
Cc1cc(C)c(OCC(=O)OCC(=O)N(C)C2CCS(=O)(=O)C2)c(C)c1 (centres undefined),·,3.1%[0.501 µM],·,·,·,·
O=C(N/N=C/C=C/c1ccccc1)C1CC1c1ccccc1 (centres undefined),-18.8%,16.6%[59 µM],-3.4,-8.2%,-2.0%,?
CCc1ccc(CNC(=O)CCn2ccc3cc(S(=O)(=O)N4CCCC4)ccc32)cc1,·,13.0%,-1.9,·,-7.3%,·
O=C(Cn1cnc2ccccc2c1=O)NCCCN1CCCC1=O,·,115.9%[12.7 µM],·,·,·,·
COCCCNC(=O)c1ccc2c3c(onc13)-c1ccccc1C2=O,6.31µM*,·,-31.6*,?,56.2µM*,5.62µM*[quencher]
CCCN1c2cccc3cccc(c23)S1(=O)=O,6.7%,84.8%[59 µM],-1.4,-5.4%,-3.4%,-1.6%
Cc1cc(C)c(/C=C/c2onc(C)c2S(=O)(=O)N2CCC(C(=O)NCC(C)c3ccccc3)CC2)c(C)c1 (centres undefined),-9.3%,16.6%[59 µM],·,-7.2%,·,-13.5%
COC(=O)N=Nc1c(O)[nH]c2ccc(Br)cc12,?,6.8%,-2.6,4.6%,8.8%,-1.9%
O=C(NCCc1ccc(Cl)cc1)C1CCC(=O)N1C1CCCC1 (centres undefined),-18.8%,44.7µM*,0.8,-3.2%,4.5%,-12.7%
COc1ccc(N2CCN(C(=O)C(Cc3ccccc3)n3cccc3)CC2)cc1 (centres undefined),-33.1%,39.8µM*,1.5,?,12.5%,-28.2%
COc1cc(C(=O)N2CCN(Cc3ccccn3)CC2)cc(OC)c1OC,·,4.47µM*,-1.1,·,35.5µM*,·
